From PubChem BioAssay (EPA / NIEHS)
Activity calls are given as the source filed them. The calls were made as follows: active = hit-call score of the fitted dose curve at least 0.9, where 1 is the maximum; inactive = score below 0.9.

Tests used:
[1] = ATG_CRE_CIS: Attagene CIS-FACTORIAL HepG2 Assay for human cAMP Responsive Element (CRE) binding protein 3 (AID 2282926); details: HepG2 CRE cis-reporter, Attagene multiplexed mRNA; actives raise or lower the signal
In short: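 Endogenous CRE-binding activity in HepG2 is reported through a cis-regulated transfected reporter. Following a day of exposure, mRNA levels are determined by reverse transcription PCR and fluorescent fragment analysis; fits run in both directions versus DMSO.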

[2] = biological target: CCAAT/enhancer-binding protein beta (Homo sapiens) (UniProt P17676); assay: ATG_C_EBP_CIS: Attagene CIS-FACTORIAL HepG2 Assay for human CCAAT/Enhancer Binding Protein (C/EBP) beta (AID 2282927); details: HepG2 Attagene cis-factorial transcription factor reporter; actives raise or lower the signal
In short: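 Transiently transfected HepG2 (MRTU library, endogenous TF-driven promoters); 24 h dosing; total RNA → oligo(dT) RT → PCR → 6-FAM primer extension → HpaI digest → CE; fit bidirectionally vs DMSO.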

[3] = ATG_CMV_CIS: Attagene CIS-FACTORIAL HepG2 Assay for human CMV (Internal Marker) (AID 2282928); details: HepG2 CMV promoter reporter, transcription factor profiling; actives raise or lower the signal;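 also: endpoint acts as a background internal control marker rather than a target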
In short: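 After transient transfection of HepG2 with reporter transcription units driven by cis-regulatory promoters, cells receive test chemical for 24 h. Labeled reporter amplicons, digested with HpaI, are sized and quantified by capillary electrophoresis against DMSO.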

[4] = ATG_AP_1_CIS: Attagene CIS-FACTORIAL HepG2 Assay for human Activator Protein 1 (AP-1) (AID 2282931); details: HepG2 Attagene cis-factorial AP-1 reporter mRNA; actives raise or lower the signal
In short: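 Transient MRTU transfection of HepG2 → 24 h chemical treatment → RNA isolation, RT-PCR, 6-FAM labelling, HpaI digest → capillary electrophoresis. Fit: bidirectional, DMSO negative control.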

[5] = ATG_AP_2_CIS: Attagene CIS-FACTORIAL HepG2 Assay for human Activator Protein 2 (AP-2) (AID 2282932); details: HepG2 AP-2 cis-reporter, Attagene transcription factor profiling; actives raise or lower the signal
In short: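 HepG2 cells transiently transfected with cis-element reporter units and exposed for 24 h. Reporter mRNA measured by RT-PCR, FAM labelling, HpaI digestion and capillary electrophoresis. Changes in either direction fitted relative to DMSO.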

[6] = ATG_BRE_CIS: Attagene CIS-FACTORIAL HepG2 Assay for human Bone Morphogenetic Protein (BMP) Response Element (BRE) (AID 2282933); details: HepG2 BMP response element reporter, Attagene transcription factor profiling; actives raise or lower the signal
In short: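 HepG2 cells transiently transfected with multiplexed cis-element reporter units were dosed with chemical for 24 h. Reporter mRNA was measured by RT-PCR with fluorescent labelling, HpaI digestion and capillary electrophoresis; bidirectional fitting relative to DMSO.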

[7] = biological target: Transcription factor E2F1 (Homo sapiens) (UniProt Q01094); assay: ATG_E2F_CIS: Attagene CIS-FACTORIAL HepG2 Assay for human E2F Transcription Factor 1 (AID 2282935); details: HepG2 Attagene cis-reporter, E2F reporter RNA transcripts; actives raise or lower the signal
In short: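 Endogenous E2F1 activity read through cis-promoter reporter units transfected into HepG2. After 24 h compound treatment, reporter mRNA measured by RT-PCR, HpaI digestion and capillary electrophoresis. Bidirectional fit versus DMSO.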

[8] = ATG_E_Box_CIS: Attagene CIS-FACTORIAL HepG2 Assay for human Enhancer Box (E-box) (AID 2282936); details: HepG2 E-box cis-reporter transcription, actives raise or lower the signal
In short: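 HepG2 cells transiently transfected with multiplexed cis-element reporter units, dosed 24 h; reporter mRNA quantified by RT-PCR, 6-FAM labelling, HpaI digestion and capillary electrophoresis. E-box (USF1) signal fitted bidirectionally vs DMSO.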

[9] = ATG_M_61_CIS: Attagene CIS-FACTORIAL HepG2 Assay for M61 Transcription Factor (Internal Marker) (AID 2282937); details: HepG2 Attagene CIS-FACTORIAL M61 internal marker reporter; actives raise or lower the signal
In short: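 Human liver HepG2, transient MRTU transfection (cis promoter elements), 24 h compound. Total RNA → oligo(dT) RT → PCR → FAM label → HpaI → CE. Internal background marker; bidirectional fitting, DMSO = baseline.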

[10] = ATG_EGR_CIS: Attagene CIS-FACTORIAL HepG2 Assay for human Early Growth Response 1 (EGR1) (AID 2282938); details: HepG2 Attagene CIS-FACTORIAL EGR reporter mRNA; actives raise or lower the signal
In short: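 Transient transfection of human HepG2 with multiple cis-regulated reporter units, chemical exposure 24 h, total RNA isolated. Reverse transcription, PCR, fluorescent labelling and capillary electrophoresis quantify reporter transcripts; activity fitted bidirectionally against DMSO.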

[11] = ATG_M_19_CIS: Attagene CIS-FACTORIAL HepG2 Assay for M19 Transcription Factor (Internal Marker) (AID 2282939); details: HepG2 Attagene CIS-FACTORIAL M19 internal marker reporter; actives raise or lower the signal
In short: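 HepG2 cells transiently transfected with cis-regulated multiple reporter transcription units were dosed for 24 h; reporter mRNA was quantified by RT-PCR, 6-FAM primer-extension labelling, HpaI digestion and capillary electrophoresis, with bidirectional fitting against DMSO baseline.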

[12] = ATG_GATA_CIS: Attagene CIS-FACTORIAL HepG2 Assay for human GATA Binding Protein (AID 2282944); details: HepG2 GATA cis-element reporter, Attagene multiplex mRNA; actives raise or lower the signal
In short: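 HepG2 cells transiently transfected with multiplexed cis-element reporter units reflecting endogenous transcription factor activity; reporter mRNA measured after 24 h dosing by RT-PCR, 6-FAM labeling, HpaI digestion and capillary electrophoresis. Bidirectional fitting versus DMSO baseline.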

[13] = ATG_GLI_CIS: Attagene CIS-FACTORIAL HepG2 Assay for human Zinc Finger Protein GLI1 (AID 2282945); details: HepG2, Attagene cis-factorial reporter mRNA, GLI element; actives raise or lower the signal
In short: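 Transiently transfected HepG2 cells report endogenous transcription factor activity via cis-element-driven reporter units. After 24 h compound exposure, reporter mRNA was measured by RT-PCR with capillary electrophoresis; bidirectional fitting against DMSO baseline.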

[14] = ATG_ISRE_CIS: Attagene CIS-FACTORIAL HepG2 Assay for human Interferon Regulatory Factor 1 (IRF1) binding to an Interferon-Stimulated Response Element (ISRE) (AID 2282948); details: HepG2 ISRE cis-reporter (Attagene), mRNA transcription readout; actives raise or lower the signal
In short: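 Cell-based cis-reporter assay; HepG2; 24 h exposure; reporter mRNA by RT-PCR plus capillary electrophoresis fluorescence; activity in either direction scored relative to DMSO.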

[15] = ATG_M_32_CIS: Attagene CIS-FACTORIAL HepG2 Assay for M32 Transcription Factor (Internal Marker) (AID 2282949); details: HepG2 Attagene cis-factorial M32 reporter, mRNA; actives raise or lower the signal;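 also: background control marker of the multiplexed CIS panel rather than a real target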
In short: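 Fluorescent capillary electrophoresis peaks of HpaI-digested, FAM-labelled RT-PCR reporter products give the signal. Source: transiently transfected human liver HepG2 cells, 24 h after chemical dosing; bidirectional fitting against DMSO.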

[16] = ATG_MRE_CIS: Attagene CIS-FACTORIAL HepG2 Assay for human Metal Responsive Element (MRE) (AID 2282954); details: HepG2 MRE cis-reporter transcription, Attagene multiplex; actives raise or lower the signal
In short: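 HepG2 cells transiently transfected with cis-element-driven reporter units; mRNA measured 24 h after dosing. Reporter transcripts quantified by RT-PCR, FAM labelling, HpaI digestion and capillary electrophoresis; bidirectional fit versus DMSO.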

[17] = biological target: Paired box protein Pax-6 (Homo sapiens) (UniProt P26367); assay: ATG_Pax6_CIS: Attagene CIS-FACTORIAL HepG2 Assay for human Paired Box 6 (PAX6) (AID 2282956); details: HepG2 CIS-FACTORIAL PAX6 reporter transcription, RNA readout; actives raise or lower the signal
In short: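 Multiplexed cis-reporter HepG2 system; 24 h treatment; reporter mRNA read by RT-PCR/CE fluorescence; bidirectional fit vs DMSO.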

[18] = ATG_PXRE_CIS: Attagene CIS-FACTORIAL HepG2 Assay for human Pregnane X Receptor Element (PXRE) (AID 2282957); details: HepG2 Attagene CIS-FACTORIAL PXRE reporter, mRNA; actives raise or lower the signal
In short: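 Cis-element reporter mRNA in human hepatoma HepG2 cells is measured 24 h post-dosing by RT-PCR, primer-extension labeling and capillary electrophoresis; gain or loss of signal is fitted relative to DMSO.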

[19] = biological target: Transcription factor Sp1 (Homo sapiens) (UniProt P08047); assay: ATG_Sp1_CIS: Attagene CIS-FACTORIAL HepG2 Assay for human Specificity Protein 1 (Sp1) (AID 2282961); details: HepG2 Sp1 cis-reporter transcription, actives raise or lower the signal
In short: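 Transient MRTU-transfected HepG2, 24 h compound exposure. Total RNA → oligo(dT) RT → PCR of reporter → 6-FAM primer extension → HpaI digest → CE. Endpoint fitted both directions vs DMSO.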

[20] = biological target: Signal transducer and activator of transcription 3 (Homo sapiens) (UniProt P40763); assay: ATG_STAT3_CIS: Attagene CIS-FACTORIAL HepG2 Assay for human Signal Transducer and Activator of Transcription 3 (STAT3) (AID 2282963); details: HepG2, Attagene cis-factorial STAT3 reporter transcription; actives raise or lower the signal
In short: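 HepG2 cells transiently transfected with multiple cis-element-driven reporter units report endogenous transcription factor activity. After 24 h compound exposure, reporter mRNA is measured by RT-PCR, 6-FAM labelling, HpaI digestion and capillary electrophoresis. Fitted bidirectionally versus DMSO.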

Measured: outcome

Sequence of Transcription factor E2F1 (Homo sapiens) (Q01094 whole entry, looked up): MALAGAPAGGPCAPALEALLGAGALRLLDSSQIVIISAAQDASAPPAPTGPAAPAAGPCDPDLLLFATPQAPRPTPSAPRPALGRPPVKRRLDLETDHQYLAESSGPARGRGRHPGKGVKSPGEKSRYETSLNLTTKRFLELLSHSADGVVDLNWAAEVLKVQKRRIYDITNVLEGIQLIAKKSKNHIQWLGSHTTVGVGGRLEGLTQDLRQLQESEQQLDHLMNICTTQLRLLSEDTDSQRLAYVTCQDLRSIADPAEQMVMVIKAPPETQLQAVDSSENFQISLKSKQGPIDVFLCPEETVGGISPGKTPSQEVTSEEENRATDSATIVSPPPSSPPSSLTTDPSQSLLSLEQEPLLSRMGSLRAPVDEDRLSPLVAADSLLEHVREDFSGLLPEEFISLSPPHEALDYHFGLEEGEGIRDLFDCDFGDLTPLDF
Sequence of CCAAT/enhancer-binding protein beta (Homo sapiens) (P17676 whole entry, looked up): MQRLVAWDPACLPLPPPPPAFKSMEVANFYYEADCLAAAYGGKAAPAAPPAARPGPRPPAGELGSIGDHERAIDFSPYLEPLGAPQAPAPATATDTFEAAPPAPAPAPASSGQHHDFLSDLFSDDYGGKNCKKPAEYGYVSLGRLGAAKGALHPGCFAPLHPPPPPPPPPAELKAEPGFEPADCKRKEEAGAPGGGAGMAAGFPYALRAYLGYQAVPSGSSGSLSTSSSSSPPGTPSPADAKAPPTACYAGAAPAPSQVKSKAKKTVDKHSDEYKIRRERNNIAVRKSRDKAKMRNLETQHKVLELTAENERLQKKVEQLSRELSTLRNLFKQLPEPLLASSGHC
Sequence of Signal transducer and activator of transcription 3 (Homo sapiens) (P40763 whole entry, looked up): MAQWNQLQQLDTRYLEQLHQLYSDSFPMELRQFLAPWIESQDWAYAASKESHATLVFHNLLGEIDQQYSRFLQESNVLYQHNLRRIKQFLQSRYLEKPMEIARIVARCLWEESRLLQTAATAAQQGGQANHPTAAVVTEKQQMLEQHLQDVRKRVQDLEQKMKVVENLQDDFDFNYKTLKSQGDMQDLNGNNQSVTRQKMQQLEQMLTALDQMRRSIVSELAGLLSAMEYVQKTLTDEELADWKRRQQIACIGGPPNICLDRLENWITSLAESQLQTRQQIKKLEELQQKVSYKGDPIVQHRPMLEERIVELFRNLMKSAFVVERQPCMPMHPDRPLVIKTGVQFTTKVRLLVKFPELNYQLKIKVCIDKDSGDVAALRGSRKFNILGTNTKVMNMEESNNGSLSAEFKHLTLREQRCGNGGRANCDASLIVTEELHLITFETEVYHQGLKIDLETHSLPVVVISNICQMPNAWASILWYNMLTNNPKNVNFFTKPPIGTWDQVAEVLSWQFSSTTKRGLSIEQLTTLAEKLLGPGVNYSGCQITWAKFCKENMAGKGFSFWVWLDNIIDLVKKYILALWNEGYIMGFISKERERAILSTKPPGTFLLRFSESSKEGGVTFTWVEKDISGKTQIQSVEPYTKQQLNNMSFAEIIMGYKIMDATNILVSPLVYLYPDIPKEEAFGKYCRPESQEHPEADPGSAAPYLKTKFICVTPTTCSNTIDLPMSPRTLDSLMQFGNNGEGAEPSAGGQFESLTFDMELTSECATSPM
Sequence of Paired box protein Pax-6 (Homo sapiens) (P26367 whole entry, looked up): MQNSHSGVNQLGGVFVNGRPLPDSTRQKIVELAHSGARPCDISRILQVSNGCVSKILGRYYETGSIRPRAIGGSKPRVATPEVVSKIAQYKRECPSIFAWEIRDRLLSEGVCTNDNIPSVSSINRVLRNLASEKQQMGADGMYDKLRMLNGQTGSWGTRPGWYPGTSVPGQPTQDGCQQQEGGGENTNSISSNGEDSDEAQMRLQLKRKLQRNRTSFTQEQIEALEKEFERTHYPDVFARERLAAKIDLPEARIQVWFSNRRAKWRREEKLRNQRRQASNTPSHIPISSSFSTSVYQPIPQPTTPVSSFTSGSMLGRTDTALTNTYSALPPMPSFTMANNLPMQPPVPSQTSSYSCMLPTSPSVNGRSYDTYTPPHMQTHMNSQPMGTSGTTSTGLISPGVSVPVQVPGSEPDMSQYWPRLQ
Sequence of Transcription factor Sp1 (Homo sapiens) (P08047 whole entry, looked up): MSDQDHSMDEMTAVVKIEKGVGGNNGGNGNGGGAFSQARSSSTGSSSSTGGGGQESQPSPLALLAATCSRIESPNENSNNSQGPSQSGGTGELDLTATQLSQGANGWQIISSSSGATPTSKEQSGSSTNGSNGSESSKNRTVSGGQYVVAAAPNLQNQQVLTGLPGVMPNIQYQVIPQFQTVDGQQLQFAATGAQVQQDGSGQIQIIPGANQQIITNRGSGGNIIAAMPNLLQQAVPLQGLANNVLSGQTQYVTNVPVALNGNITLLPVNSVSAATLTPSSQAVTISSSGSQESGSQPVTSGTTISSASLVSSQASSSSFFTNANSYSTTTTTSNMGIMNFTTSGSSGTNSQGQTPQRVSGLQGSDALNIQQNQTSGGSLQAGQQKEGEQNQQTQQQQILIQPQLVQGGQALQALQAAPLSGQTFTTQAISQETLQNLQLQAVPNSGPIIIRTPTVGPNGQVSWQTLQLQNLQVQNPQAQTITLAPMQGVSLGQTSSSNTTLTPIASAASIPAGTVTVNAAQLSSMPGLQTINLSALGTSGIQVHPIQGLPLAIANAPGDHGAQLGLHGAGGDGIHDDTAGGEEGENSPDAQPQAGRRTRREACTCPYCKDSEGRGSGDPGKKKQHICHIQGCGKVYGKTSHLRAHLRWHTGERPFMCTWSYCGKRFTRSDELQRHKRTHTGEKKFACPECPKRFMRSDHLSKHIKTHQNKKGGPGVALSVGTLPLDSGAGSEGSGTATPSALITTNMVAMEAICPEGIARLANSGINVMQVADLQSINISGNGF

C=CN1CCCCCC1=O
inactive: [1] | [2] | [3] | [4] | [5] | [6] | [7] | [8] | [9] | [10] | [11] | [12] | [13] | [14] | [15] | [16] | [17] | [18] | [19] | [20]

c1ccc(CNc2ncnc3nc[nH]c23)cc1
inactive: [1] | [2] | [3] | [4] | [5] | [6] | [7] | [8] | [9] | [10] | [11] | [12] | [13] | [14] | [15] | [16] | [17] | [18] | [19] | [20]

CC1(C)S[C@@H]2[C@H](NC(=O)[C@H](N)c3ccccc3)C(=O)N2[C@H]1C(=O)O
inactive: [1] | [2] | [3] | [4] | [5] | [6] | [7] | [8] | [9] | [10] | [11] | [12] | [13] | [14] | [15] | [16] | [17] | [18] | [19] | [20]

N#CCN(CC#N)CCN(CC#N)CC#N
inactive: [1] | [2] | [3] | [4] | [5] | [6] | [7] | [8] | [9] | [10] | [11] | [12] | [13] | [14] | [15] | [16] | [17] | [18] | [19] | [20]

C/C=C(\C)C(=O)OCC/C=C\CC
inactive: [1] | [2] | [3] | [4] | [5] | [6] | [7] | [8] | [9] | [10] | [11] | [12] | [13] | [14] | [15] | [16] | [17] | [18] | [19] | [20]
